# The list is not random: actives were taken first. Their share in the collection is about 2.7%.
# CHT allo act: allosterically activates the human high affinity choline transporter | Q9GZV3 | CHT-expressing cells, membrane potential dye, choline EC20; stronger effect = higher value; LV-AA mutant CHT in HEK293 cells | B-score at 10 µM | hit rate 0.49% among 310,000 | AID 488977;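 active = initial fluorescence not abnormally high and integrated response B-score, plate-corrected, over 3 SD above library mean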
# IDE cell activ: activators of human insulin-degrading enzyme in cells; P14735; HEK cells, FAbeta-B cleavage, fluorescence polarization; 0% vehicle, 100% cell-free pure enzyme wells; activation, % at 5.96 µM; hit rate 0.073% among 340,000; AID 493087;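 active = activation above the mean of all tested compounds plus 3 SD, set per screening campaign, cut at about 17% in these data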
# CHT inh: inhibitors of human choline transporter CHT; Q9GZV3; CHT-expressing cells, membrane potential dye, choline response; stronger effect = lower value; B-score at 10 µM; hit rate 0.86% among 310,000; AID 488975;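 active = B-score over 3 SD under the library average, and starting fluorescence ratio not unusually high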;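 also: choline stimulus applied at its EC90 after an EC20 pre-addition; B-score computed on integrated fluorescence ratio after choline addition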
# ANO1 activ: activators or potentiators of mouse TMEM16A chloride channel | B-score at 10 µM | Q8BHY3 | hit rate 0.3% among 340,000 | HEK293 TMEM16A/YFP-H148Q/I152L, iodide quench fluorescence; stronger effect = lower value | AID 623877;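 active = fluorescence-ratio B-score plate-corrected deviation score at least 3 library SD below zero, with starting fluorescence score within 5 deviations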;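 also: channel opened by trigger with iodide after compound preincubation; score built on the fluorescence ratio of max minus min over baseline; more negative score means more quench and so TMEM16A activation or potentiation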
# Target sequence (Q8BHY3 whole entry, looked up): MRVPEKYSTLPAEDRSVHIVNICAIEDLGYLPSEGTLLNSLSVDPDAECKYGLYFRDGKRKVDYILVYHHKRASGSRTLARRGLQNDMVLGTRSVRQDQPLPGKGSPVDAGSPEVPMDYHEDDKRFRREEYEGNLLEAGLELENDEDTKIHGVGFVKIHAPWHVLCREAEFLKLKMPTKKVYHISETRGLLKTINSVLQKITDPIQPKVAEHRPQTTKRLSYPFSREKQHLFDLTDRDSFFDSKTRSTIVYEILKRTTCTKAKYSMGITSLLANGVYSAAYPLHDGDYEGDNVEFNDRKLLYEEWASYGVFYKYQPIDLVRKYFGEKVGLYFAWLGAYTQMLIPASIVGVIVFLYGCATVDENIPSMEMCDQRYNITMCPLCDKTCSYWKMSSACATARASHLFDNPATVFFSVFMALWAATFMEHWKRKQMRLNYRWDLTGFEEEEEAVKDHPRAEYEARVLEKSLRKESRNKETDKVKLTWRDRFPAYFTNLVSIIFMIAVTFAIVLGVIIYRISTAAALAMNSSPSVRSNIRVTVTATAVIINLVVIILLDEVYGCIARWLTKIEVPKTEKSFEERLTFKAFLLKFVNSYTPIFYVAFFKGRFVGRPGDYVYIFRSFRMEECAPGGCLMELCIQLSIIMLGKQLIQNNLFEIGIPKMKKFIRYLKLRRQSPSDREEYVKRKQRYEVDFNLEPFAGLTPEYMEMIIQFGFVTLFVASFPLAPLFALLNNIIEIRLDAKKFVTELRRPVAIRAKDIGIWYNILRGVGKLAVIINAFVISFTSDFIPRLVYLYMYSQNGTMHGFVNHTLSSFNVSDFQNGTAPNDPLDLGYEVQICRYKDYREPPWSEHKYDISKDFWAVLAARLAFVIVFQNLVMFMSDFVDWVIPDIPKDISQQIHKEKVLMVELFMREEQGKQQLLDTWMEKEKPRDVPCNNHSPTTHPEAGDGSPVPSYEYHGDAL
# IDE inh: cellular human IDE inhibition; AID 434962; HEK cells, FAbetaB cleavage, fluorescence polarization; inhibition, % at 5.59 µM; hit rate 0.41% among 320,000;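 active = percent inhibition above the average of all tested compounds plus 3 SD, set per screening campaign, cut at about 16% in these data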;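 also: IDE supplied by intact live HEK cells; FP after avidin binding of uncleaved biotin substrate so inhibition keeps polarization high; 0% = DMSO wells and 100% = 60 µM reference IDE inhibitor Ii1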
# ANO1 block: mouse TMEM16A channel inhibition, primary screen | AID 588511 | normalized B-score (activity score, 25-100; higher = stronger inhibition) at 10 µM | Q8BHY3 | HEK293 TMEM16A/YFP iodide influx fluorescence, ionomycin | hit rate 1.2% among 310,000;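 active = ratio plate-corrected score three or more library SD toward inhibition, starting fluorescence score within five deviations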;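 also: score derived from kinetic fluorescence span divided by baseline fluorescence per well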
# * marks the source's active call; other numbers are inactive results; i = inactive; . = no result shown.
SMILES,CHT allo act,IDE cell activ,CHT inh,ANO1 activ,IDE inh,ANO1 block
C#CCOCCOCCOCCNc1nc(N2CCN(C(=O)CCCCCCCCCCNC(=O)[C@@H](CCSC)n3cc(CCO)nn3)CC2)nc(N2CCN(C(=O)CCCCCCCCCCNC(=O)[C@H](CO)n3cc(CCCCCN)nn3)CC2)n1,i,28.9*,i,i,5.5,i
C/C(=C\C(=O)c1ccc(Br)cc1)NCc1ccc(C)cc1,i,1.9,i,i,1.6,100*
CCCc1cc(NCc2ccccn2)n2c(nc3ccccc32)c1C#N,i,3.9,i,i,-0.4,i
CC1(C)CC2CC(C)(CN2S(=O)(=O)c2ccc(F)cc2F)C1 (configuration not stated),.,1.8,.,i,0.9,.
CCCc1ccc(C(C)NC(=S)NC2CCCCC2)cc1 (configuration not stated),i,1.4,i,i,.,100*
CCOC(=O)N1CCN(C(=O)c2ccc3c(c2)N(Cc2ccc(F)cc2)CCS3)CC1,i,-4.4,-5.16*,i,-2.2,i
COc1ccc(OC)c2cc3ccccc3cc12,.,9.9,.,-8.33*,.,.
COc1ccc(Cl)cc1NC(=O)CN(C)C(=O)c1ccc(-n2nc(C)cc2C)cc1,.,3.4,.,i,-2.3,.
CC(Oc1ccc(Cl)cc1)c1ccnn1S(=O)(=O)c1ccc(Cl)cc1 (configuration not stated),i,2.3,i,i,1.5,i
COc1ccc(Cn2cnc3c(N)c(C)c(C)cc32)cc1,i,-1.0,i,i,-0.7,i
CCCCOc1ccc(N2CC(C(=O)NCc3ccco3)CC2=O)cc1 (configuration not stated),i,2.8,i,i,-7.8,i
N#Cc1ccsc1NC(=O)c1ccc(Cl)c([N+](=O)[O-])c1,i,0.7,-8.74*,i,-3.4,i
Cn1ccnc1SCC(=O)NC1(C#N)CCCCC1,i,0.7,i,i,3.2,i
Cc1ccc(C)c(NC(=S)N2CCN(c3cccc(C(F)(F)F)c3)CC2)c1,i,-0.7,i,i,5.0,i
COc1ccc(CCNC(=O)COC(=O)C2CC2C)cc1OC (configuration not stated),.,21.6*,.,-41.7*,-2.8,.
O=C(NNC(=O)c1ccc(S(=O)(=O)N2CCCCC2)cc1)c1ccc(F)cc1,i,-1.9,i,i,0.2,i
CC1=NOC(=O)/C1=C\c1ccc(-c2ccc(Cl)cc2Cl)o1,.,-6.1,.,-6.62*,.,.
Cc1nn(CCc2nn[nH]n2)c2nc(-c3ccc(Br)cc3)cc(C(F)(F)F)c12,i,-2.0,i,i,-1.1,100*
C#CCOCCOCCOCCNc1nc(N2CCN(C(=O)CCCCCCCCCCNC(=O)[C@H]([C@@H](C)CC)n3cc(CCCCN=C(N)N)nn3)CC2)nc(N2CCN(C(=O)CCCCCCCCCCNC(=O)[C@H](CCCN=C(N)N)n3cc(C[C@@H](C)CC)nn3)CC2)n1,i,.,i,.,-2.6,25*
O=c1c2ccccc2nc(COc2ccccc2)n1/N=C/c1cn[nH]c1-c1ccccc1,i,-17.2,i,-6.49*,2.4,i
C#CCOCCOCCOCCNc1nc(N2CCN(C(=O)CCCCCCCCCCNC(=O)[C@H](CCCN=C(N)N)n3cc(C[C@@H](C)CC)nn3)CC2)nc(N2CCN(C(=O)CCCCCCCCCCNC(=O)[C@@H]([C@H](C)CC)n3cc(CCCCCN)nn3)CC2)n1,i,.,i,.,5.7,25*
COc1ccc(C(=O)N2CCC(n3nccc3NC(=O)C3CCOC3)CC2)cc1 (configuration not stated),i,3.6,i,i,-4.3,i
COc1ccc(OC)c(S(=O)(=O)NCC(c2ccco2)S(=O)(=O)c2ccccc2)c1 (configuration not stated),i,1.7,i,i,-0.9,i
CC(=O)Nc1ccc(S(=O)(=O)O)c(OC(C)=O)c1,.,2.3,.,i,.,.
CCc1ccccc1NC(=O)COC(=O)C1C2CC3OC(=O)C1C3C2 (configuration not stated),i,-0.1,i,i,0.2,i
CNC[C@H](CC1CCCCC1)NC[C@H](Cc1ccccc1)NCCC12CC3CC(CC(C3)C1)C2,i,34.7*,i,i,0.6,100*
CC1O[C@@H](OC2C(O)C(O)C(CO)O[C@H]2OC2C[C@]3(C)C(CC(O)C4[C@@H]([C@]5(C)CC[C@@H](C(C)(C)O)O5)CC[C@]43C)[C@@]3(C)CCC(O)C(C)(C)C23)C(O)C(O)C1O (some centres not stated),.,21.4*,.,i,4.8,.
O=S(=O)(c1cc(F)ccc1F)N1CCN2CCCC2C1 (configuration not stated),i,6.6,i,i,1.9,i
C=CCN1C(=O)/C(=C\c2ccc(Cl)cc2)N=C1SCC(=O)NCCC,i,1.7,i,-26.8*,-1.7,i

# Bioassay records: PubChem, several laboratories
